Measurements from PMC3218832.

Legend:
Assay in all cases: protein binding microarray; high values mean tight binding
Conditions in all cases: dsDNA, one strand shown
[1] = target: RELARELA (p65 homodimer) (Homo sapiens, UniProt Q04206 1-307)
[2] = target: p50p50 homodimer (Homo sapiens, UniProt P19838 7-356)
[3] = target: T1, p52p52 homodimer (Homo sapiens, UniProt Q00653 4-332)
T1 sequence: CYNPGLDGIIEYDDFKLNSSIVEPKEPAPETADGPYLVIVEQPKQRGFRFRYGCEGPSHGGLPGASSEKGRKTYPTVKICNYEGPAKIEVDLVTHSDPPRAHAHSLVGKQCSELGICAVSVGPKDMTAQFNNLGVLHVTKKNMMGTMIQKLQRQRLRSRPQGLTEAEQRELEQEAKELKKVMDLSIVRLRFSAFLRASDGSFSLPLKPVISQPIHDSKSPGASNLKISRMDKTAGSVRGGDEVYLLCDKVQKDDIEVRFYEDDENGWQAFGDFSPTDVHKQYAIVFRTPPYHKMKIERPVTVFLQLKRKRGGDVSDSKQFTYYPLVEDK

[4] = target: RELA (p65) subunit of heterodimer;p50 subunit (Homo sapiens;Homo sapiens, UniProt Q04206;P19838 1-307;7-356)
[5] = target: RELA (p65) subunit of heterodimer;p52 subunit (Homo sapiens;Homo sapiens, UniProt Q04206;Q00653 1-307;4-332)
[6] = target: RELB subunit;p50 subunit (Homo sapiens;Homo sapiens, UniProt Q01201;P19838 120-401;7-356)
[7] = target: T2, RELB subunit;p52 subunit (Homo sapiens;Homo sapiens, UniProt Q01201;Q00653 120-401;4-332)
T2 sequence 1: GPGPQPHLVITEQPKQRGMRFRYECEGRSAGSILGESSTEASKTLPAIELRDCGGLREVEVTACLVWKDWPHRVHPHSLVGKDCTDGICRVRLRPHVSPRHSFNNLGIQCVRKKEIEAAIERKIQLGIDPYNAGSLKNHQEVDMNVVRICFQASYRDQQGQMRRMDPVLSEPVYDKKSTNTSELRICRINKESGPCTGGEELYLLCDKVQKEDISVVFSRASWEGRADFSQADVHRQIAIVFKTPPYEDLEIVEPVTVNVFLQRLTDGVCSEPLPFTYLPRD
T2 sequence 2: T1 sequence

[8] = target: C-Rel subunit;p50 subunit (Homo sapiens;Homo sapiens, UniProt Q04864;P19838 1-285;7-356)
[9] = target: T3, C-Rel subunit;p52 subunit (Homo sapiens;Homo sapiens, UniProt Q04864;Q00653 1-285;4-332)
T3 sequence 1: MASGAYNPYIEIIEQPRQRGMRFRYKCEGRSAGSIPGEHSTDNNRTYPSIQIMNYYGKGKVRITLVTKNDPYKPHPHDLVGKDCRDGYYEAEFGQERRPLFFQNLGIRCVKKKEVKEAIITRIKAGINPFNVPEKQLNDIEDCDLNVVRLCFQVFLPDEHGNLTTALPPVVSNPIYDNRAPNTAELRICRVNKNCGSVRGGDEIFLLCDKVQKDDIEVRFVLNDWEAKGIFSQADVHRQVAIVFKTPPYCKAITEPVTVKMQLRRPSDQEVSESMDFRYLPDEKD
T3 sequence 2: T1 sequence

p50p50 homodimer, sequence (P19838 7-356): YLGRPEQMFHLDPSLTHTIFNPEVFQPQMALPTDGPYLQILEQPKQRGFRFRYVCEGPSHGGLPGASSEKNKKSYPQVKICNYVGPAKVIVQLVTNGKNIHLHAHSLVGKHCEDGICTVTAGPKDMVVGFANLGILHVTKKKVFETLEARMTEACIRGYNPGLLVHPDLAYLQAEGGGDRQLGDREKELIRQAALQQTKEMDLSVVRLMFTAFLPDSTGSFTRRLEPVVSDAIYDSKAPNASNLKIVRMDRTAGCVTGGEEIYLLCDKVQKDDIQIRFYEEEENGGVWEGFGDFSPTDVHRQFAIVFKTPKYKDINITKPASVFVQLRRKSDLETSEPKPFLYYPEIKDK
RELA (p65) subunit of heterodimer;p50 subunit, sequence (Q04206 1-307, chain 1 of 2): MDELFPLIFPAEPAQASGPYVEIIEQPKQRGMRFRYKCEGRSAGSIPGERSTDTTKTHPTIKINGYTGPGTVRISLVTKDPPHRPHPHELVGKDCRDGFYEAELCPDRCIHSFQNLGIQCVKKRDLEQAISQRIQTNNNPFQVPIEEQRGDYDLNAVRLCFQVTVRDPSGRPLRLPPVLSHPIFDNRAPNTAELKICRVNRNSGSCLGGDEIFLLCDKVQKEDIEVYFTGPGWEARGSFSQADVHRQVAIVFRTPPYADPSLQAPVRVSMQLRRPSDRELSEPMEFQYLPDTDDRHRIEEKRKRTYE
RELA (p65) subunit of heterodimer;p50 subunit, sequence (P19838 7-356, chain 2 of 2): as the sequence (P19838 7-356) above
RELARELA (p65 homodimer), sequence (Q04206 1-307): as the sequence (Q04206 1-307, chain 1 of 2) above

Row | Sequence | binding signal [1] | binding signal [2] | binding signal [3] | binding signal [4] | binding signal [5] | binding signal [6] | binding signal [7] | binding signal [8] | binding signal [9]
1 | CGGATGGCCCT | -1 z-score | -1.09 z-score | -0.625 z-score | -0.472 z-score | -0.684 z-score | -0.367 z-score | -0.331 z-score | -0.715 z-score | -0.706 z-score
2 | CAGGTGCTCCT | -0.953 z-score | -0.0506 z-score | 0.0612 z-score | -0.571 z-score | -0.266 z-score | -0.45 z-score | -0.443 z-score | -1.31 z-score | -0.565 z-score
3 | CAGATACTCCC | -0.1 z-score | -0.181 z-score | -0.309 z-score | -0.154 z-score | -0.498 z-score | -0.145 z-score | -0.637 z-score | -0.312 z-score | -0.374 z-score
4 | AAAGTCATCCC | -0.416 z-score | -0.925 z-score | -0.412 z-score | -1.01 z-score | -0.716 z-score | -0.587 z-score | -0.628 z-score | -0.836 z-score | -0.699 z-score
5 | AGGAGCCTCCC | -0.27 z-score | -0.831 z-score | -0.599 z-score | -0.748 z-score | -0.852 z-score | -0.76 z-score | -0.789 z-score | -0.995 z-score | -0.719 z-score
6 | AGAAATACCCT | 0.554 z-score | 1.28 z-score | 1.33 z-score | 1.55 z-score | 1.35 z-score | 1.21 z-score | 1.27 z-score | 0.817 z-score | 1.68 z-score
7 | AAGGTTATCCC | -0.0178 z-score | -0.0329 z-score | 0.0211 z-score | -0.139 z-score | -0.074 z-score | -0.236 z-score | -0.173 z-score | -0.0847 z-score | -0.165 z-score
8 | GAGTGCTTCCC | 0.545 z-score | -0.398 z-score | -0.0563 z-score | -0.232 z-score | -0.157 z-score | -0.589 z-score | -0.383 z-score | -0.23 z-score | 0.0743 z-score
9 | GAGGTTATCCT | -0.457 z-score | -0.539 z-score | -0.329 z-score | -0.899 z-score | -0.657 z-score | -0.734 z-score | -0.759 z-score | -1.3 z-score | -0.681 z-score
10 | GAGATGATCCT | -0.876 z-score | -1.5 z-score | -0.697 z-score | -0.978 z-score | -1.06 z-score | -1.27 z-score | -1.16 z-score | -1.84 z-score | -1.11 z-score
11 | GAGAACTCCCC | 0.725 z-score | 1.15 z-score | 1.06 z-score | 1.34 z-score | 1.05 z-score | 1.1 z-score | 0.794 z-score | 0.916 z-score | 0.92 z-score
12 | GAATTTGTCCC | 1.3 z-score | 0.832 z-score | 0.9 z-score | 1.01 z-score | 0.944 z-score | 0.998 z-score | 0.873 z-score | 1.27 z-score | 0.573 z-score
13 | GGATTTCTCCT | 0.534 z-score | -0.711 z-score | -0.416 z-score | -0.294 z-score | -0.389 z-score | -0.703 z-score | -0.78 z-score | -0.477 z-score | -0.189 z-score
14 | GAATATATCCC | 0.0475 z-score | -0.184 z-score | -0.107 z-score | -0.275 z-score | -0.268 z-score | -0.131 z-score | -0.295 z-score | -0.368 z-score | -0.351 z-score
15 | GAGTTCTTCCT | -0.0672 z-score | -1.52 z-score | -0.678 z-score | -0.535 z-score | -0.734 z-score | -0.845 z-score | -0.72 z-score | -0.764 z-score | -0.548 z-score
16 | CGGGGACCCCT | -0.0408 z-score | 0.724 z-score | 0.639 z-score | 0.43 z-score | 0.693 z-score | 0.578 z-score | 0.906 z-score | 0.478 z-score | -0.0336 z-score
17 | CAAGAACCCCC | -0.244 z-score | 1.28 z-score | 1.21 z-score | 1.6 z-score | 1.28 z-score | 1.46 z-score | 1.32 z-score | 1.04 z-score | 0.879 z-score
18 | AGGTGATTCCC | 1.45 z-score | 0.701 z-score | 3.04 z-score | 1.59 z-score | 2.15 z-score | 1.33 z-score | 2.11 z-score | 1.81 z-score | 2.88 z-score
19 | AAAAGGATCCT | -0.683 z-score | -1.24 z-score | -0.703 z-score | -1.11 z-score | -1.09 z-score | -1.05 z-score | -0.866 z-score | -1.6 z-score | -0.998 z-score
20 | CAAGTATTCCT | -0.0829 z-score | -1.19 z-score | -0.607 z-score | -0.839 z-score | -0.737 z-score | -0.975 z-score | -0.645 z-score | -0.507 z-score | -0.822 z-score
21 | AGAGATTTCCT | 0.344 z-score | -0.498 z-score | -0.5 z-score | -0.403 z-score | -0.389 z-score | -0.762 z-score | -0.49 z-score | -0.209 z-score | -0.443 z-score
22 | GGGGTCTCCCT | 0.447 z-score | 0.727 z-score | 1.4 z-score | 1.01 z-score | 1.15 z-score | 0.85 z-score | 1.05 z-score | 0.709 z-score | 1.16 z-score
